Growth data for 14 compounds are collected here from PubChem BioAssay (NCI).

The panel holds about 83,000 compounds, 20% with a hit somewhere; the sample as a whole holds those more often.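 48-hour exposure, single concentration, 96-well plates; percent growth endpoint where 0 means no net growth. Active: below 10.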 A number with no mark means an inactive call. Active and inactive are the calls of the source.

What all share (experiment): NCI-60 one-dose screen, 48 h (100 = growth as untreated, 0 = no growth, -100 = all killed)
Holding throughout (details): 10 µM unless noted

The subject of test [1] is SR leukemia.
Test [2] concerns OVCAR-8 ovarian.
The test system of test [3] is OVCAR-5 ovarian.
Test [4] relates to OVCAR-4 ovarian.
The subject of test [5] is SK-OV-3 ovarian.
In test [6] the test system is IGROV1 ovarian.
Test [7] concerns OVCAR-3 ovarian.
Test [8] relates to HS 578T breast.
In test [9] the test system is NCI/ADR-RES ovarian.

In the case of `CC(C)C1=CC2=C(C=O)C[C@@H]3[C@](C)(CCC[C@@]3(C)C(=O)OCC#CCN3CCCC3)[C@H]2CC1`, the growth was 26.4% in test [1]; 77.9% in [2]; 88.1% in test [3]; 78.1% in test [4]; 81.8% in [5]; 75.4% in test [6]. Besides, the growth in test [7] was 88.7%; in test [8], 67.9%; in test [9] it was 82.2%.
As for `Cc1c(C(=O)/C=C/c2csc3ccccc23)[n+](=O)c2ccccc2n1[O-]`, the growth was 13.5% in test [1]; 21.1% in test [2]; 94.5% in test [3]; 43.5% in test [4]; 76.4% in test [5]; 16.6% in test [6]. Moreover, the growth was -38.8% (active) in test [7], 93.9% in test [8] and 22.5% in [9].
As to `Cc1ccc(C(=O)NCCCNc2nccc(-n3ccc4cccnc43)n2)cc1`, the growth was 92.7% in [1]; 100% in test [2]; 89.8% in [3]; 96.3% in test [4]; 106% in test [5]; 88.6% in test [6]. Moreover, the growth in test [7] is 105%; in [8], 101%; in test [9] it was 92.3%.
For the compound `O=C(NCc1cn(Cc2cccc(Oc3ccccc3)c2)nn1)c1cccnc1Nc1ccc(F)cc1`, the growth in [1] was 28.3%; in [2] it was 67.2%; in test [3], 89.3%; in [4], 86.1%; in test [5], 52.2%; in test [6] it was 79.4%. The growth was 35.9% in [7], 76.7% in [8] and 31.7% in [9].
As to `CC(=O)Nc1nc(N)nc(NC(C)=O)c1N=O`, the growth in test [1] was 100%; in test [2] it was 109%; in test [3] it was 108%; in test [4], 127%; in test [5], 103%; in test [6], 131%. Besides, the results for the growth in test [7], in test [8] and in test [9] were 99.7%, 104% and 97.2%, respectively.
Regarding `C=CCSc1n[nH]c(-c2cccs2)n1`, the growth in test [1] is 91%; in test [2] it was 102%; in [3], 98.2%; in [4], 107%; in test [5], 110%; in [6] it was 15.8%. Besides, the growth in test [7] was 115%; in test [8], 101%; in test [9] it was 102%.
For `C/C(=C\c1ccc(OCC(=O)O)c(Cl)c1Cl)[N+](=O)[O-]`, the growth in test [1] was 72.1%; in test [2] it was 93.7%; in test [3], 113%; in test [4], 114%; in test [5], 94%; in test [6], 133%. Further, the figures for the growth in test [7], in [8] and in test [9] were 99.9%, 107% and 102%, respectively.
As to `C=C[C@@H]1C[C@H](O)Cc2c(C)cc(C)cc2N1`, the growth in [1] was 82.8%; in [2], 98.5%; in test [3], 89.3%; in test [4], 108%; in [5], 106%; in test [6], 109%. The growth was 112% in [7], 99.9% in test [8] and 97.1% in [9].
In the case of `CC12CCC3C4(C)COC(c5ccco5)OC4CCC3(C)C1CC(C1=CCOC1=O)O2` (stereo not given), the growth in [1] was 95.7%; in test [2], 108%; in test [3], 99.8%; in test [4], 103%; in test [5], 121%; in [6], 93.8%. Besides, the growth was 105% in test [7], 107% in test [8] and 98.5% in [9].
`Cc1ccc(S(=O)(=O)Nc2c(Br)cc(Br)cc2C(N)=O)cc1`: the growth in [1] is 111%; in [2], 105%; in test [3] it was 99.1%; in [4], 114%; in [5], 106%; in test [6] it was 104%. The growth was 112% in test [7], 106% in test [8] and 99.4% in test [9].
As to `N#Cc1c(-c2ccccc2)cc(-c2ccccc2)n(CC(=O)NO)c1=O`, the growth in [1] is 2.74% (active); in [2], 67.7%; in test [3], 69.3%; in [4], 50.6%; in test [5], 107%; in [6] it was -61.4% (active). In addition, the growth is 30% in test [7], 39.4% in [8] and 11.5% in test [9].
As to `O=C1Nc2ccc3c(c2/C1=C\c1cc2c(cc1Br)OCO2)OCO3`, the growth was 29.3% in test [1]; 35% in test [2]; 65.2% in test [3]; -45.5% (active) in [4]; 2.7% (active) in test [5]; -7.11% (active) in [6]. Moreover, the values for the growth in test [8] and in test [9] were -14.5% (active) and 1.49% (active), respectively.
Turning to `CC(C)(C)n1cc(-c2ccnc(NCCCNS(=O)(=O)c3ccc(F)cc3)c2)c(-c2cccc(O)c2)n1`, the growth is 13.8% in [1]; 51.5% in test [2]; 65% in test [3]; 53.9% in test [4]; 83.8% in test [5]; 51.1% in [6]. Moreover, the growth in [7] is 56.1%; in [8] it was 52.4%; in [9] it was 53%.
As to `N[C@H]1CN(C(=O)c2cc3cc(Br)c(F)c(F)c3[nH]2)C[C@@H]1O`, the growth in [1] is 108%; in test [2] it was 100%; in [3] it was 94.3%; in test [4], 110%; in test [5], 100%; in [6] it was 84.6%. Moreover, the growth in [7] is 102%; in [8] it was 98.9%; in test [9], 100%.
